Test results reported in PubChem BioAssay AID2314 (National Center for Advancing Translational Sciences (NCATS), 2010).
The whole screen tested about 300,000 compounds, of which about 37,000 (12%) were called active. For the sample, actives were picked, then their nearest neighbours and some compounds at random. Values without a mark were called inactive. Cut-off read from the data, not from the text of the source: active = max response mostly above about 13% (no sharp cut-off); inactive = mostly below about 14%.

Experiment: Cycloheximide Counterscreen for Small Molecule Inhibitors of Shiga Toxin; note: read at 38.3 µM for the half of the compounds with a filed dose; 0% is about no effect
Conditions: cell reporter, cycloheximide protein synthesis inhibition counterscreen; hits give high values

Compound	max response
Cc1cccc(NC(=O)CSc2nc3[nH]ncc3c(=O)[nH]2)c1	6.25%
CC1CCN(c2oc(-c3ccccc3F)nc2C#N)CC1	28.8% (active)
COc1ccccc1CNC(=O)C1CCN(S(=O)(=O)c2ccc3c(c2)OCCO3)CC1	-5.22%
O=C(NCCCN1CCOCC1)c1cnn2c(-c3ccccc3)cc(-c3ccccc3)nc12	-2.91%
CCOc1ccc(N(C(=O)c2snc(C(N)=O)c2N)C(C(=O)NCC2CCCO2)c2c[nH]c3ccccc23)cc1 (configuration not stated)	1.95%
O=C(CSc1cccc[n+]1[O-])c1ccc(-c2ccccc2)cc1	44.8% (active)
COc1ccc(OC)c(C(=O)NC(CC(N)=O)c2ccc(N3CCC(N4CCCCC4)CC3)c([N+](=O)[O-])c2)c1 (configuration not stated)	4.9%
Cc1cnc(NC(=O)c2ccc(Cl)nc2)s1	43.4% (active)
Oc1c(Br)cccc1/C=N/Nc1c(F)c(F)c(F)c(F)c1F	6.05%
O=C(NCCc1ccc2c(c1)OCCO2)c1cc2ccccc2o1	8.84%
Cc1cc(Cl)c(S(=O)(=O)Nc2ccc3c(c2)OCCO3)cc1OCC(N)=O	40.8% (active)
Oc1ccc(Br)cc1/C=N/Nc1ccccn1	41.6% (active)
Cc1ccc(NC(=O)C(=O)NCC2CCN(C(=O)c3cccc([N+](=O)[O-])c3)CC2)cc1	3.94%
Cc1cc(C)nc(N/N=C/c2c(C)oc3ccccc23)n1	1.89%
Cc1ccc(S(=O)(=O)N(CC(=O)NCc2ccco2)c2ccccc2C)cc1	-4.61%
O=C(Nc1ccc(F)c(Cl)c1)C1CCN(S(=O)(=O)c2cccnc2)CC1	-6.06%
CCN(C(=O)CSc1nc2ccccc2n1CC)C1CCS(=O)(=O)C1 (configuration not stated)	1.92%
Cc1cc(S(=O)(=O)NC2CCCC2)ccc1-n1cnnn1	-1.68%
CCCCCCOC(=O)NCC(O)c1ccccc1 (configuration not stated)	29.3% (active)
COc1ccc(CC(=O)N2N=C(C)CC2(O)C(F)(F)F)cc1 (configuration not stated)	15.5%
C=CCC1=C/C(=C\c2c(N)n3nc(CC(=O)N4CCOCC4)sc3nc2=O)C=C(OC)C1=O	0.431%
O=C(CCl)NNc1cccc(Cl)n1	26.1% (active)
COC(=O)C1(CCSC)NC(c2ccc(OC)cc2OC)C2C(=O)N(c3cccc(C(C)=O)c3)C(=O)C21 (configuration not stated)	-3.66%
C=CCOc1ccccc1NC(=O)CN1C(=O)CNC1=O	0.268%
O=[N+]([O-])/C=C/c1ccc2c(ccn2Cc2ccccc2)c1	-1.88%

Compound	max response
O=C(Nc1ccccc1)c1ccco1	18.8% (active)
COC(=O)Cc1ccc(NC(=S)NCc2ccco2)cc1	10.2%
CCC1CCCCN1CCCNC(=O)c1cc2c(Cl)nc3ccccc3c2s1 (configuration not stated)	-11.5%
COc1ccc(Oc2c(Cl)cnn(-c3ccccc3)c2=O)cc1	-1.92%
O=C(Cc1ccc(-n2c(=O)c3sccc3n(Cc3ccc(F)cc3)c2=O)cc1)NCc1ccco1	-2.83%
NC(=O)Nc1cccc(C(F)(F)F)c1	0.977%
COC(=O)CCSc1cc([N+](=O)[O-])cc2c1c(C1OCCS1)nn2-c1ccccc1 (configuration not stated)	-3.43%
Cc1cc(F)ccc1NC(=O)C(C)n1c2ccccc2c2nc(=O)cc(C)n21 (configuration not stated)	-0.783%
COc1cc(NC(=O)C2CCN(c3cnccn3)CC2)cc(OC)c1	-1.38%
COc1ccc(CC(NC(C)=O)C(=O)NC2CCN(C(=O)C3CC3)CC2)cc1OC (configuration not stated)	-7.16%
COc1cc(OC)cc(-c2nnc(N(C)C(=O)c3ccncc3)s2)c1	-2.59%
O=C(Cn1c(COc2ccccc2)nc2ccccc21)Nc1cc(Cl)c(Cl)cc1Cl	6.88%
CC(=O)c1cc(CN2CCC(C(=O)Nc3cccc(-c4cscn4)c3)CC2)cs1	1.1%
Cc1cccc(N=Nc2c(O)[nH]c3ccc(F)cc23)c1	49% (active)
COc1ccc(-c2nonc2NC(=O)c2oc3ccc(F)cc3c2C)cc1OC	4.29%
O=S(=O)(O)c1nc2ccccc2n1Cc1ccc(Cl)cc1Cl	-2.23%
Cc1cccc(-n2cnc(C(=O)NNC(=S)Nc3ccccc3)c2)n1	-0.715%
O=C(N/N=C/c1c[nH]c2ccccc12)c1cc2ccccc2o1	22.4% (active)
O=C(O)c1cc([N+](=O)[O-])c(Nc2cccc3ccccc23)c([N+](=O)[O-])c1	-2.68%
CC(=O)Oc1ccc(N(C(C)=O)S(=O)(=O)c2ccc3ccccc3c2)cc1Br	-1.7%
O=C(Cc1c(F)cccc1Cl)N1CCN(C(=O)c2ccco2)CC1	-3.56%
Cc1ccccc1-n1c(C)cc(/C=N/NC(=O)c2ccc(CN3CCOCC3)cc2)c1C	1.39%
Cc1ccccc1-n1c(C)cc(/C=C2\NC(=O)NC2=O)c1C	52% (active)
COc1ccccc1N1CCN(S(=O)(=O)c2ccc3c(c2)NC(=O)CS3)CC1	5.75%
CC(=O)OCCN(CCCn1c(-c2ccncc2)nc2ccccc21)c1nc(-c2ccc(C)cc2)cs1	-0.764%

Compound	max response
COc1ccc(N=Nc2ccc(O)c(P(=O)(c3ccccc3)c3ccccc3)c2)cc1	-8.38%
COc1ccc(/C=C/C(=O)Nc2cccnc2)cc1OC	19.5% (active)
O=S(=O)(NCCc1csc(-c2ccccc2)n1)c1cccnc1	19.7% (active)
COc1cccc(C(=O)N/N=C(\C)c2cccc(NC(=O)c3ccc(F)cc3)c2)c1OC	27.3% (active)
CCC1CCCCN1C(=S)Nc1ccc(C(C)=O)cc1 (configuration not stated)	8.58% (active)
COc1ccccc1C1C(C(N)=O)=C(C)Nc2nc(CCCO)nn21 (configuration not stated)	-5.85%
CCOc1ccc(S(=O)(=O)N2CCCC(C(=O)N3CCC(C(N)=O)CC3)C2)cc1Cl (configuration not stated)	23.5% (active)
Cc1ccccc1C(=O)Nc1ccccc1Sc1ccccc1	-2.65%
O=c1c2ccccc2c(-c2ccc(Br)cc2)nn1Cc1ccccc1	-1.69%
CCOC(=O)Cc1csc(NC(=O)COc2ccc3c(C)cc(=O)oc3c2)n1	5.78%
CCOC(=O)N1CCC(NC(=O)CCc2ccccc2)CC1	1.36%
CCC(C(=O)NCCC(C)C)N(Cc1ccccc1Cl)C(=O)c1snc(C(N)=O)c1N (configuration not stated)	-2.42%
Cc1snc(SCc2c(F)cccc2Cl)c1C#N	-2.84%
O=C(CN(Cc1ccccc1)C(=O)CCC(=O)Nc1ccccn1)NCCc1ccccc1	-3.42%
N/C(=N\OC(=O)COc1ccc([N+](=O)[O-])cc1)c1ccc(Br)cc1	6.76%
O=c1cc(-c2ccc(O)cc2)oc2c([C@@H]3O[C@H](CO)[C@@H](O)[C@H](O)[C@H]3O)c(O)cc(O)c12	-8.35%
COc1ccc(C(C(=O)NCC2CCCO2)N(C(=O)Cn2nnc3ccccc32)c2ccc(NC(C)=O)cc2)cc1OC (configuration not stated)	-1.07%
COc1cc(OC)cc(C(=O)OCC(=O)Nc2sccc2C(N)=O)c1	16.2% (active)
Cc1ccc(-c2nnc(-n3nnc4ccccc43)c3ccccc23)cc1	9.11%
CCn1c(SCC(=O)Nc2ccc3c(c2)OCCO3)nnc1-c1ccncc1	2.74%
COc1cccc(-c2cc(=O)c3cc(NC(=O)c4ccc(C)cc4)ccc3[nH]2)c1	-0.33%
COc1ccc(OC)c(NC(=O)C2CCCN2S(=O)(=O)c2cccc3nsnc23)c1 (configuration not stated)	12.5%
Cc1ccnc(NS(=O)(=O)c2ccc(NC(=O)c3oc4ccccc4c3C)cc2)n1	1.07%
COc1ccc(C)cc1NC(=O)CSc1ccc(Cl)cc1	2.38%
C=CCc1cccc2cc(C(=O)OCC)c(=O)oc12	-2.44%

Compound	max response
O=C(C1CCCO1)N(Cc1ccccc1)c1ccccc1 (configuration not stated)	-0.517%
O=C(NNC1CC(=O)N(c2cccc(Cl)c2)C1=O)c1cccnc1 (configuration not stated)	0.896%
CC(Oc1cccc(NC(=O)c2cccs2)c1)C(=O)c1ccccc1 (configuration not stated)	19.5% (active)
COc1ccc(OCC(=O)N2CCOCC2)cc1	9.77%
COc1ccc(CCNC(=O)C(=O)NCC2OCCN2S(=O)(=O)c2ccc(OC)c(C)c2)cc1 (configuration not stated)	0.773%
CCOc1ccc(NC(=O)Nc2ccc(N(C)C(C)=O)cc2)cc1	-1.58%
S=C(NCc1ccco1)Nc1ccc2c(c1)OCCO2	69.9% (active)
Brc1ccc(C2=NCCC(c3ccccc3)O2)cc1 (configuration not stated)	6.52%
CCn1cc(C(=O)N2CC=C(c3ccccc3)CC2)c(=O)c2ccc(C)nc21	7.37%
COc1ccc(CNC(=O)CCN2C(=O)c3ccccc3C2=O)cc1	-8.4%
CC(C)N(C(=O)CSc1nc(COc2ccccc2)nc2ccccc12)C(C)C	9.79%
Cc1ccc(CN(C)Cc2cc(=O)oc3cc(C)c(Cl)cc23)cc1	8.9%
Cc1ccccc1-c1nc(CS(=O)(=O)CC(=O)NC(C)c2ccccc2)c(C)o1 (configuration not stated)	1.09%
Cc1ccccc1OCC(=O)Nc1nc(C)c(C(=O)N(C)C)s1	7.85%
COC(=O)C1=C(C(=O)c2ccc(C)cc2)C(c2ccccc2)n2nnnc2N1 (configuration not stated)	2.04%
CCOc1ccc(S(=O)(=O)NCCSc2ccccc2)cc1	-2.61%
OC1CCCN(c2ncnc3c2nnn3Cc2c(F)cccc2Cl)C1 (configuration not stated)	7.82%
Cn1c(CC(=O)Nc2ccc(F)cc2)nnc1SCC(=O)NC1CCCCC1	-1.89%
Cc1ccc(-c2cc(C(=O)Nc3nn[nH]n3)c3ccccc3n2)c(C)c1	-3.28%
COCCNC(=O)c1ccccc1-c1nc(-c2ccccc2Cl)no1	28.8%
O=C(CN(CC1CCCO1)C(=O)CNS(=O)(=O)c1ccc(Cl)cc1)NCc1ccccc1 (configuration not stated)	-3.57%
CCCCC(=O)N/N=C(\C)CC(=O)Nc1cc(Cl)ccc1OC	-1.06%
